# High-throughput results (PubChem BioAssay)
# A selection: hits, their analogues and other compounds. The true share with any hit is near 19%.
# TDP1 cell CPT: growth inhibition of DT40 Tdp1-/-;hTDP1 cells with camptothecin (screen for TDP1 inhibitors). chicken DT40 Tdp1-/-;hTDP1 cells + 20 nM CPT, ATP luminescence, 48 h. Potency, µM (doses to about 46.2 µM), for inactives: at the top dose activity change, negative = growth inhibition, hits mostly inhibitors. 12% of 420,000 active. AID 686979; also: nearly all actives have a fitted effect of over 55% in size
#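 Cell growth measured by CellTiter-Glo luminescence after a minimum 48 h, 37 C compound exposure with 20 nM CPT in Tdp1-knockout DT40 cells stably expressing hTDP1, seeded 400/well; qHTS titration format.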
# DT40 TDP1 no CPT: qHTS for Inhibitors of human tyrosyl-DNA phosphodiesterase 1 (TDP1): qHTS in cells in absence of CPT; DT40 Tdp1-/- hTDP1 cells, no CPT, ATP luminescence, 48 h; Potency, µM (doses to about 46.2 µM), for inactives: at the highest dose activity change, negative = growth inhibition, usual class: inhibitors; 15% of 420,000 active; AID 686978, 2013; also: nearly all actives have a fitted effect of over 55% in size
#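 A cellular qHTS used chicken DT40 cells lacking endogenous Tdp1 but carrying stably transfected human TDP1. Compounds were applied without camptothecin, and cell growth kinetics were judged by ATP-dependent luminescence after ≥48 hr.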
# RORgamma inh: ROR gamma (mouse) transcription inhibition. AID 2551. Drosophila S2 Gal4-RORgamma UAS-luciferase reporter, 20 h. 5.4% of 310,000 active. Potency, µM (top dose mostly 53.6 µM), for inactives: at the top dose activity change, negative = inhibition, actives largely listed as inhibitors. P51450; also: nearly all actives have a fitted effect of over 60% in size
# Target sequence (P51450 whole entry, looked up, the tested form may be a part): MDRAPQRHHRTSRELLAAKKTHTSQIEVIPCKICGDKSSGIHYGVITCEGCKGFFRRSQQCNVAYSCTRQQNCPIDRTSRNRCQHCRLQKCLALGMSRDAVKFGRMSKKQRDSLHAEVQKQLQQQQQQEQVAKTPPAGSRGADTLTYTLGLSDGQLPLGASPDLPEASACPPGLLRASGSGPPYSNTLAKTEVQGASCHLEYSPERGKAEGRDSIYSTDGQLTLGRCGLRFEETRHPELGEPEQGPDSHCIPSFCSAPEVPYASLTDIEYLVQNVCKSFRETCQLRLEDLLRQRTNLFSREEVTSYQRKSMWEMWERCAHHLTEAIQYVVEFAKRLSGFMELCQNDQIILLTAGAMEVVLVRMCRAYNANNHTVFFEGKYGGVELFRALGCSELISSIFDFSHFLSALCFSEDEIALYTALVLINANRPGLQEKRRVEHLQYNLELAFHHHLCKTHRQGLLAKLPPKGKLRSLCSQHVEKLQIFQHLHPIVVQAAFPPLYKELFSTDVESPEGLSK
#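 In this cell-based reporter format, copper sulfate (700 uM final) drives Gal4–ROR gamma fusion expression from a metallothionein promoter in Drosophila Schneider cells; compounds preincubated 1 hr, reporter read after 20 hr at ambient temperature.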
# TDP1 inh: inhibitors of human tyrosyl-DNA phosphodiesterase TDP1; recombinant TDP1, AlphaScreen DNA substrate cleavage; Q9NUW8; 0.28% of 350,000 active; AID 485290; Potency, µM (titrated, usually from 130 µM), inactives show top-dose activity change, negative = inhibition, actives largely listed as inhibitors; also: nearly all actives have a fitted effect of over 40% in size
#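 Recombinant E. coli-expressed Tdp1 (1 nM) preincubated with compound 15 min at RT, then 5'-biotin/3'-phosphotyrosine-FITC DNA substrate (15 nM) added for 5 min. AlphaScreen beads (10 ug/ml) added, 10 min RT; tyrosine-FITC cleavage read as signal loss.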
# Gal4-VP16 FLuc: counter-screen for ROR gamma inhibitors: Gal4-VP16 reporter. Drosophila S2 Gal4-VP16 UAS-luciferase, luminescence, 20 h. Potency, µM (doses to about 53.6 µM), for the others: top-dose activity, negative = inhibition, most hits filed as inhibitors. 3.5% of 310,000 active;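 also: Gal4-VP16 expression switched on by copper sulfate through the metallothionein promoter; nearly all actives have a fitted effect of over 50% in size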
# * marks the source's active call; other numbers are inactive results; ? = inconclusive; . = no result given; [ ] = remark or other dose. Calls follow the shape of the dose curve; as a rule, active = well fitted curve in the direction sought with a large enough effect; inconclusive = small, poorly fitted or top-dose-only effect, or another doubt; inactive = no such curve, though single readings can be large; an effect the other way counts as inactive or inconclusive. % is scaled to controls: 0 for no effect and ±100 for the full control effect; potency is read from the fitted curve at half-maximal effect.
SMILES,TDP1 cell CPT,DT40 TDP1 no CPT,RORgamma inh,TDP1 inh,Gal4-VP16 FLuc
CCC(C)(C)NC(=O)C(c1ccc(OC)cc1)N(C(=O)CCC(=O)Nc1cc(C)on1)c1ccc(F)cc1 (stereo not drawn),-20%,?,21%,4%,-5%
CCOc1ccccc1C(=O)NN1C(=O)CCC1=O,?,18µM*,6.3µM*,5%,?
Cc1ccc(C(=O)N2CCN(c3ccc(NC(=O)c4ccc5c(c4)OCCO5)cc3)CC2)cc1,16µM*,?,22%,5%,-7%
CSc1nc(Cl)cc(Nc2ccccc2N)n1,10%,-8%,28%,4%,-10%
O=C(Nc1cccc([N+](=O)[O-])c1)Nc1ccc2c(c1)CCC2,21µM*,?,?,2%,-7%
COc1ccc(/C=C/C(=O)N2CCCc3ccccc32)cc1,26µM*,23µM*,?,0%,?
COc1ccc(C2NN=C(c3c[nH]c4ccccc34)C2O)cc1 (stereo not drawn),?,?,37%,.,-17%
O=S(=O)(c1cnc(Cl)c(Cl)c1)N1CCCc2ccccc21,18µM*,16µM*,?,3%,-20%
CCC(CO)Oc1cc(NCc2ccc(O)cc2)c2ncn(C(C)C)c2c1 (stereo not drawn),?,-15%,.,4%,.
COc1cc(C2C(=O)N(C3CCCCCC3)CC(=O)N2CCc2ccccc2)ccc1OC(C)C (stereo not drawn),16µM*,13µM*,.,10%,.
O=C(NCc1ccco1)c1ccc(CS(=O)c2ccccc2Cl)o1 (stereo not drawn),1%,-19%,.,.,.
O=C(COc1ccccc1[N+](=O)[O-])Nc1cccc(-c2nc3ccccc3s2)c1,?,?,.,4%,.
CCCC[C@@H]1CNCCN1CCc1cccc2ccccc12,23µM*,18µM*,.,-4%,.
CC(=O)c1sc(NC(=O)COc2ccc(Cl)cc2Cl)nc1C,-4%,-2%,4%,-8%,9%
CCCCOC(=O)C1CN(c2ccccc2)N=C1C(=O)OCC (stereo not drawn),23µM*,21µM*,-4%,-2%,1%
Cc1ccc(C(=O)Nc2cccc(S(=O)(=O)N(C)c3ccccc3)c2)o1,?,?,.,4%,.
CC(=O)c1c(C(C)=O)c(C)n(-c2cccc([N+](=O)[O-])c2)c1C,0%,0%,-14%,1%,-2%
CC(C)(C)OC(=O)C[C@H]1C/C=C\C[C@@H](CC(=O)NCCO)C(=O)N2CCC[C@H]2COC1=O,-8%,-3%,.,0%,.
O=C(c1ccnc(Cl)c1)N1CCCC(Nc2ccc(F)cc2)C1 (stereo not drawn),5%,-1%,-2%,3%,0%
Cc1ccc(C(=O)NCc2ccc(N3CCN(C)CC3)cc2)cc1C,-12%,-19%,-18%,.,-11%
O=C(NC1CCN(Cc2ccccc2)CC1)c1ccc(I)cc1,-22%,-12%,20%,-5%,-3%
COc1ccc(CCNC(=O)CCCn2c(=O)c3cccn3c3cccnc32)c(OC)c1,?,-21%,0%,-2%,-8%
Cc1ccsc1/C=N/NC(=O)c1nnn(-c2nonc2N)c1-c1ccccc1,-24%,-4%,7.1µM*,.,20µM*
CCCC(=O)Nc1ccc2oc(-c3ccncc3)nc2c1,-7%,-18%,5%,10%,-9%
COc1ccccc1/C=C1\S/C(=N/NC(=O)c2cccc(Br)c2)NC1=O,?,21µM*,0.32µM*,12%,0.56µM*
SMILES,TDP1 cell CPT,DT40 TDP1 no CPT,RORgamma inh,TDP1 inh,Gal4-VP16 FLuc
CCC1=NN(C(=O)CCc2ccc3c(c2)OCO3)C(O)(C(F)(F)F)C1 (stereo not drawn),-2%,-8%,11µM*,2%,3%
Cc1ccc(/C=c2\sc3nc(-c4ccccc4Br)nn3c2=O)o1,?,-28%,-2%,.,-1%
CCOc1ccccc1NC(=O)COC(=O)/C=C/c1cccs1,-18%,18µM*,.,2%,.
Cc1ccccc1Nc1nc(N)nc(CSCC(=O)Nc2cccc(Br)c2)n1,?,16µM*,?,3%,-26%
COc1ccc(CNS(=O)(=O)c2cc(C(=O)Nc3cc(Cl)cc(Cl)c3)ccc2F)cc1,?,?,.,10%,.
CCN1CCN(C(=O)Cn2ncc3c4ccccc4n(Cc4ccccc4)c3c2=O)CC1,16µM*,15µM*,.,5%,.
Cc1ccc(Nc2nc(N)nc(CCl)n2)cc1,16µM*,?,?,.,?
COc1ccc(-c2nc(C(=O)NCC3CCCO3)cc3c2[nH]c2ccccc23)cc1 (stereo not drawn),2.1µM*,2.1µM*,?,.,-15%
CCOC(=O)c1c(C)oc2nc(C)nc(NCC3CCN(Cc4cccc(C)c4)CC3)c12,3%,-11%,.,2%,.
c1cc(SSc2ccncc2)ccn1,?,16µM*,-25%,.,-14%
O=C(NN1CCOCC1)c1cc(-c2ccc(Br)cc2)nc2ccccc12,?,7.3µM*,15%,2%,3%
COc1ccccc1/C=C1\NC(=S)N(CC2CCCO2)C1=O (stereo not drawn),-3%,-26%,15%,-4%,13µM*
COc1ccc2c(CNCCc3ccco3)c(C(=O)O)n(Cc3ccccc3)c2c1,0%,?,.,5%,.
NC(Cc1ccc(F)cc1)c1csc(Nc2ccc(C(F)(F)F)cn2)n1 (stereo not drawn),13µM*,9.2µM*,.,.,.
Fc1ccc(CNCc2cccc(Br)c2)cc1,?,?,-10%,-11%,-1%
Cc1ccc(C(=O)Nc2cccnc2)cc1[N+](=O)[O-],-14%,4%,21%,3%,-3%
CCN(CC)CC(=O)Nc1sc(C)c(C)c1C(=O)c1ccc(C)cc1,?,?,11µM*,5%,-7%
c1ccc(-n2cnnc2SCc2cn3ccsc3n2)cc1,-10%,-18%,-1%,-2%,-4%
CCCc1[nH]n(-c2nc3ccccc3s2)c(=O)c1C=NCCCOC,-12%,0%,?,.,-5%
CC(CC(O)C1OC1(C)C)C1CCC2(C)C3=CCC4C(C)(C)C(=O)CCC4(C)C3CC[C@@]12C (stereo partly drawn),5.2µM*,7.3µM*,6%,10%[56.1 µM],?
CCCC(C)C(=O)Nc1nc(C)c(-c2csc(Nc3ccccc3OC)n2)s1 (stereo not drawn),16µM*,23µM*,-1%,8%,?
COc1cc2nc(N3CCCCC3)nc(NC3CCN(Cc4ccccc4)CC3)c2cc1OC,5µM*,3.2µM*,.,.,.
